{
  "source": "PubChem BioAssay AID720706",
  "about": "(Broad Institute, 2013)",
  "note": "Several values for one entry are separate records, joined by “and”; a condition that tells them apart may be missing. Equal entries are not always repeated. Hit rate of the full screen: of about 350,000 compounds, about 5,500 (1.6%) were called active.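 Rule for the calls: active = significant combined selectivity score with lowered wild-type GFP, culture density cut under 30%, mutant RFP and density less affected; inactive = any of these conditions unmet.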 The full list was thinned out, with actives kept by preference. More than one record can exist for a structure, and the calls need not agree.",
  "data": [
    {"test": "reduced GFP signal of wild-type E. coli, primary screen, bacterial rRNA inhibitor project, GFP/RFP fluorescence, OD600, single point (AID 720706)", "settings": "E. coli WT GFP vs humanized-ribosome RFP mutants, 24 h; GFP signal change (wild-type ribosome): stronger effect = lower value, DMSO median 0, no signal -100; OD600 change: measured here: OD600 growth, DMSO median 0, no signal -100; RFP signal change: measured here: RFP humanized mutant strains, DMSO median 0, no signal -100, concentration not given here", "values": [
      {"smiles": "CN(c1ccccc1)S(=O)(=O)c1ccc(C(=O)NCc2cccnc2)cc1", "GFP signal change (wild-type ribosome)": "-0.96% (inactive)", "OD600 change": "-21.8%", "RFP signal change": "0.05%"},
      {"smiles": "C[C@@H]1CN([C@@H](C)CO)C(=O)CCCn2nncc2CO[C@H]1CN(C)C(=O)Nc1ccc(C(F)(F)F)cc1", "GFP signal change (wild-type ribosome)": "-16.6% (active) and -54% (inactive)", "OD600 change": "-10.2% and -56.3%", "RFP signal change": "5.18% and -10.9%"},
      {"smiles": "Cn1cccc1C(=O)NNC(=O)COc1ccc(Br)cc1", "GFP signal change (wild-type ribosome)": "-1.7% (inactive)", "OD600 change": "4.13%", "RFP signal change": "0.868%"},
      {"smiles": "COc1cccc(C(=O)NCCSc2ccc(Br)cc2)c1", "GFP signal change (wild-type ribosome)": "-49.8% (inactive)", "OD600 change": "-75.8%", "RFP signal change": "-16.7%"},
      {"smiles": "CC1CCN(c2c(NCc3ccc(C(=O)NCc4ccccc4)cc3)c(=O)c2=O)CC1", "GFP signal change (wild-type ribosome)": "-2.23% (inactive)", "OD600 change": "0.92%", "RFP signal change": "2.65%"},
      {"smiles": "COc1ccc(C2=NN(C(=O)c3ccccc3C(=O)O)C(c3ccccc3O)C2)cc1", "note": "(centres undefined)", "GFP signal change (wild-type ribosome)": "-9.01% (inactive)", "OD600 change": "-19.6%", "RFP signal change": "-2.39%"},
      {"smiles": "Cc1ccc(-c2c[n+](CC(=O)Nc3ccccc3)c3n2CCC3)cc1", "GFP signal change (wild-type ribosome)": "-22.1% (active)", "OD600 change": "-5.22%", "RFP signal change": "8.16%"},
      {"smiles": "COc1ccc(C#Cc2ccc([C@H]3[C@H]4CN(C(=O)c5cccnc5)CC(=O)N4[C@H]3CO)cc2)cc1", "GFP signal change (wild-type ribosome)": "0.302% (inactive)", "OD600 change": "-5.28%", "RFP signal change": "2.11%"},
      {"smiles": "C[C@H]1CN([C@@H](C)CO)C(=O)c2c(c3ccccc3n2C)-c2ccccc2CO[C@@H]1CN(C)CC1CCCCC1", "GFP signal change (wild-type ribosome)": "-7.33% (inactive)", "OD600 change": "-38.8%", "RFP signal change": "12.5%"},
      {"smiles": "COc1ccc2nc(NC(=O)NC3CCCCC3)sc2c1", "GFP signal change (wild-type ribosome)": "-22.5% (active)", "OD600 change": "-17.5%", "RFP signal change": "7.27%"},
      {"smiles": "Cc1ccc(C(=O)N2CCCc3ccccc32)c(Cl)c1", "GFP signal change (wild-type ribosome)": "-20.5% (inactive)", "OD600 change": "-35.7%", "RFP signal change": "-12.1%"},
      {"smiles": "COc1ccc(NCCc2ccccn2)cc1", "GFP signal change (wild-type ribosome)": "12.7% (inactive)", "OD600 change": "10.1%", "RFP signal change": "9.18%"},
      {"smiles": "Cc1c(-c2ccccc2)n[nH]c1C(=O)N=Nc1c(O)[nH]c2ccccc12", "GFP signal change (wild-type ribosome)": "-5.9% (inactive)", "OD600 change": "-4.62%", "RFP signal change": "2.09%"},
      {"smiles": "COc1ccc(OC)c(CN2CCN(C(=O)CNC(=O)c3cc(C)cc(C)c3)CC2)c1", "GFP signal change (wild-type ribosome)": "4.96% (inactive)", "OD600 change": "-6.51%", "RFP signal change": "0.577%"},
      {"smiles": "COc1ccc2c3c([nH]c2c1)[C@@H](CO)N(Cc1ccc2c(c1)OCO2)CC31CN(C(=O)Nc2c(C)noc2C)C1", "GFP signal change (wild-type ribosome)": "0.081% (inactive)", "OD600 change": "0.39%", "RFP signal change": "1.36%"},
      {"smiles": "COc1ccccc1OCCCC(=O)Nc1ccc2c(c1)OCCO2", "GFP signal change (wild-type ribosome)": "-2.92% (inactive)", "OD600 change": "-5.58%", "RFP signal change": "-2.87%"},
      {"smiles": "O=C(O)c1ccccc1-c1ccccc1C(=O)NCCc1ccccc1", "GFP signal change (wild-type ribosome)": "7.6% (inactive)", "OD600 change": "2.74%", "RFP signal change": "2.49%"},
      {"smiles": "Cc1cc(C)cc(NC(=O)c2cccc(NC(=O)C3C4CC5OC(=O)C3C5C4)c2)c1", "note": "(centres undefined)", "GFP signal change (wild-type ribosome)": "-21.2% (active)", "OD600 change": "-14.4%", "RFP signal change": "6.04%"},
      {"smiles": "Cc1ccccc1S(=O)(=O)N1CC(=O)N2[C@H](CO)[C@H](c3ccc(C#CCN(C)C)cc3)[C@H]2C1", "GFP signal change (wild-type ribosome)": "4.6% (inactive)", "OD600 change": "9.79%", "RFP signal change": "0.298%"},
      {"smiles": "C[C@@H]1CN([C@@H](C)CO)C(=O)CCCn2nncc2CO[C@H]1CN(C)Cc1ccc(C(F)(F)F)cc1", "GFP signal change (wild-type ribosome)": "-3.59% (inactive) and 7.37% (inactive)", "OD600 change": "-1.83% and 9.18%", "RFP signal change": "2.44% and -0.538%"},
      {"smiles": "CN(C)C(=O)c1cccc(-c2ccc(C3[C@H]4CNC[C@@H]3N4C(=O)Nc3ccccc3F)cc2)c1", "note": "(some centres undefined)", "GFP signal change (wild-type ribosome)": "0.866% (inactive) and 2.44% (inactive)", "OD600 change": "-5.13% and 4.05%", "RFP signal change": "-2.14% and 0.208%"},
      {"smiles": "O=C(NCC[C@H]1CC[C@H](NS(=O)(=O)c2ccccc2)[C@H](CO)O1)c1cc(Cl)cc(Cl)c1", "GFP signal change (wild-type ribosome)": "-5.21% (inactive)", "OD600 change": "-26.1%", "RFP signal change": "22%"},
      {"smiles": "CN(C(=O)CN1C(=O)/C(=C/c2ccc(Cl)cc2)SC1=S)C1CCS(=O)(=O)C1", "note": "(centres undefined)", "GFP signal change (wild-type ribosome)": "15.8% (inactive)", "OD600 change": "11%", "RFP signal change": "0.337%"},
      {"smiles": "COCCNc1cc(-c2ccccc2)nc2cc(-c3cccc(F)c3)nn12", "GFP signal change (wild-type ribosome)": "-14.8% (active)", "OD600 change": "8.3%", "RFP signal change": "-4.74%"},
      {"smiles": "COC(=O)C[C@@H]1CC[C@H]2[C@@H](COC[C@H](O)CN2C(=O)Nc2ccccc2OC)O1", "GFP signal change (wild-type ribosome)": "-0.973% (inactive)", "OD600 change": "5.6%", "RFP signal change": "2.71%"},
      {"smiles": "CCN(CC)C(=O)Oc1ccc(Br)cc1C(=O)Nc1ccc(F)c(Cl)c1", "GFP signal change (wild-type ribosome)": "-28% (active)", "OD600 change": "-13.7%", "RFP signal change": "-1.17%"},
      {"smiles": "CCCC(=O)Nc1ccc2c(c1)C(=O)N(C)[C@@H]1CC[C@H](CC(=O)NCCOC)O[C@H]1CO2", "GFP signal change (wild-type ribosome)": "3.48% (inactive)", "OD600 change": "0.14%", "RFP signal change": "0.31%"},
      {"smiles": "CC(NC(=O)Nc1ccc2c(c1)OCO2)c1ccncc1", "note": "(centres undefined)", "GFP signal change (wild-type ribosome)": "13.1% (inactive)", "OD600 change": "4.68%", "RFP signal change": "1.46%"},
      {"smiles": "O=C(c1ccccc1)N1CC(=O)N2[C@@H](CO)[C@H](c3ccc(C#CCC4CCCC4)cc3)[C@@H]2C1", "GFP signal change (wild-type ribosome)": "-0.385% (inactive)", "OD600 change": "4.12%", "RFP signal change": "15.8%"},
      {"smiles": "C[C@@H]1CN([C@H](C)CO)C(=O)c2cc(NC(=O)CCN3CCOCC3)ccc2O[C@H]1CN(C)Cc1ccc(Oc2ccccc2)cc1", "GFP signal change (wild-type ribosome)": "-0.524% (inactive)", "OD600 change": "2.21%", "RFP signal change": "-0.41%"},
      {"smiles": "O=C(Cc1cccc2ccccc12)NNC(=O)Nc1ccc(Cl)cc1", "GFP signal change (wild-type ribosome)": "-29.7% (active)", "OD600 change": "-2%", "RFP signal change": "-3.61%"},
      {"smiles": "O=C(CCc1ccccc1F)N1CCN(c2ccccc2)CC1", "GFP signal change (wild-type ribosome)": "-5.11% (inactive)", "OD600 change": "-5.09%", "RFP signal change": "-0.63%"},
      {"smiles": "C[C@H]1CN(C)C(=O)c2cccc(N(C)C)c2O[C@@H]1CN(C)C", "GFP signal change (wild-type ribosome)": "-0.435% (inactive)", "OD600 change": "5.4%", "RFP signal change": "-1.5%"},
      {"smiles": "COCC#Cc1ccc([C@H]2[C@H](CO)N3CCCCN(Cc4ccncc4)C[C@@H]23)cc1", "GFP signal change (wild-type ribosome)": "-2.93% (inactive)", "OD600 change": "-2.59%", "RFP signal change": "-5.64%"},
      {"smiles": "COc1ccc(-n2c(SCC(=O)NCc3ccco3)nnc2-c2c[nH]c3ccccc23)cc1", "GFP signal change (wild-type ribosome)": "-0.435% (inactive)", "OD600 change": "-16.1%", "RFP signal change": "3.4%"},
      {"smiles": "C[C@H](CO)N1C[C@H](C)[C@H](CN(C)C(=O)C2CCOCC2)Oc2ncc(C#Cc3ccccc3F)cc2C1=O", "GFP signal change (wild-type ribosome)": "4.96% (inactive)", "OD600 change": "16.6%", "RFP signal change": "-0.455%"},
      {"smiles": "COCC(=O)N1CC(=O)N2[C@@H](CO)[C@@H](c3ccc(C#CC(C)C)cc3)[C@@H]2C1", "GFP signal change (wild-type ribosome)": "-0.482% (inactive)", "OD600 change": "2.33%", "RFP signal change": "-1.33%"},
      {"smiles": "CN(Cc1ccccc1)C(=O)C1CCCN(c2ncnc3c2nc2n3CCCCC2)C1", "note": "(centres undefined)", "GFP signal change (wild-type ribosome)": "-30.8% (active)", "OD600 change": "-19.4%", "RFP signal change": "-2.82%"}
    ]}
  ]
}
